We go through 18 compounds from PubChem BioAssay (NCATS).

Results filed as inconclusive are left out. Calls of active or inactive are those of the source. Calls follow the shape of the dose curve; as a rule, active = well fitted inhibition curve with a large enough effect; inconclusive = small, poorly fitted or top-dose-only effect; inactive = flat fitted curve, though single readings scatter.

Assay in all cases: qHTS profiling for inhibitors of Plasmodium falciparum proliferation (AID 504749); also: nearly all actives have a fitted effect of over 60% in size
What all share (conditions): P. falciparum in erythrocytes, SYBR Green DNA, 72 h; series mostly up to 28.7 µM

One assay deals with CP335. Summed up: (§1)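 Readout was DNA-dye fluorescence from lysed cultures, ex 485/em 535 nm. Parasitized red cells had grown 72 h with compound; data scaled between 0.29 uM artemisinin and DMSO wells and corrected using vehicle-only plates.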
The test system of another assay is DFO2036. Summed up: as §1
A further assay has as its system DIV30. Summed up:
as §1

The next assay relates to Dd2. The essentials:
as §1

A further assay has as its system ECU. The essentials: as §1
The subject of another assay is FAB9. Summed up:
as §1

The subject of the next assay is HB3. Summed up:
as §1

The next assay has as its system ICS. Summed up:
as §1

Another assay deals with JCK. The essentials: as §1
The subject of a further assay is N140. The essentials: as §1
Another assay concerns P94_40. The essentials: as §1
The test system of the next assay is PAD. The essentials:
as §1

The next assay has as its system PC15. Summed up: as §1
For a further assay, the system named is PC26. The essentials:
as §1

The next assay relates to PC49. Summed up: as §1
In the next assay the test system is SC27B. Summed up: as §1
Another assay deals with DIV14. The essentials: as §1
For another assay, the system named is GB4. The essentials:
as §1

The test system of another assay is P93_24. The essentials:
as §1

In another assay the test system is DIV17. The essentials:
as §1
Potency is read from the fitted curve at half-maximal effect.

As for `Cc1cc(C(C)(C)C)cc(C)c1CC1=NCCN1`, the Potency result with CP335, in the assay on DFO2036, with DIV30, with Dd2, with ECU and with FAB9 was “inactive” throughout. The Potency entry in the assay with HB3, in the assay on ICS, in the assay with JCK, in the assay on N140, with P94_40 and in the assay with PAD was “inactive” each time. Also, the Potency entry with PC15, with PC26, in the assay with PC49 and in the assay on SC27B was “inactive” in each case.

For the compound `COc1ccc(CCN(C)CCCC(C#N)(c2ccc(OC)c(OC)c2)C(C)C)cc1OC` (stereo not drawn), the Potency entry with DFO2036, in the assay on DIV14, in the assay on ECU, in the assay on FAB9, with GB4 and with HB3 was “inactive” each time. Further, the Potency entry in the assay with JCK, in the assay with N140, in the assay with PAD, with PC15, in the assay with PC49 and with SC27B was “inactive” in each case.

As to `Cn1ccc2cc3c(cc21)CCN3C(=O)Nc1cccnc1`, the Potency in the assay on DIV14 was 12 µM (active); in the assay with GB4, 15.1 µM (active); in the assay with PC26 it was 13.5 µM (active). For the same compound, the Potency entry in the assay with Dd2, in the assay on FAB9 and in the assay with HB3 was “inactive” throughout.

For `CC(C)NCC(O)COc1ccc(CCOCC2CC2)cc1` (stereo not drawn), the Potency entry with FAB9, with JCK, with PC49 and with SC27B was “inactive” throughout. The Potency in the assay with ICS was 5.01 µM (active).

On to `CC[C@@]1(O)C(=O)OCc2c1cc1n(c2=O)Cc2cc3c(CN(C)C)c(O)ccc3nc2-1`, for which the Potency with CP335 is 4.78 µM (active); in the assay with DFO2036, 5.62 µM (active); in the assay on Dd2 it was 10 µM (active); in the assay with ECU, 3.98 µM (active); with GB4, 5.36 µM (active); in the assay on ICS it was 7.94 µM (active). Moreover, the Potency is 4.47 µM (active) with P93_24 and 2.82 µM (active) in the assay with P94_40. For the same compound, the Potency result with FAB9, with PC15 and in the assay with PC49 was “inactive” throughout.

Take `O=C(c1ccc(F)cc1)C1CCN(CCn2c(=O)[nH]c3ccccc3c2=O)CC1`: the Potency entry with CP335, in the assay on DFO2036, in the assay with DIV30, in the assay with ECU, in the assay on FAB9 and in the assay on GB4 was “inactive” in each case. Also, the Potency result in the assay on HB3, in the assay on ICS, in the assay with JCK, with N140, with P93_24 and with PAD was “inactive” in each case. Also, the Potency entry in the assay on PC15, in the assay on PC26, with PC49 and in the assay on SC27B was “inactive” throughout.

With `COC(=O)Nc1nc2ccc(C(=O)c3cccs3)cc2[nH]1`, the Potency result in the assay with CP335, in the assay with DFO2036, with DIV30, with Dd2, in the assay with ECU and with FAB9 was “inactive” each time. The Potency entry in the assay with GB4, in the assay on HB3, in the assay with ICS, in the assay with JCK, in the assay with N140 and in the assay with P93_24 was “inactive” throughout. The Potency result in the assay with P94_40, in the assay on PAD, in the assay on PC15, in the assay with PC26, with PC49 and in the assay with SC27B was “inactive” each time.

As to `CN(C)CCOC(c1ccccc1)c1ccccc1`, the Potency result with CP335, in the assay on DFO2036, in the assay on ECU, in the assay on FAB9, with HB3 and with JCK was “inactive” throughout. Further, the Potency entry with PAD, in the assay on PC49 and with SC27B was “inactive” throughout.

As to `COc1ccccc1N1CCN(CC(O)COc2cccc3ccccc23)CC1` (stereo not drawn), the Potency result in the assay on CP335, in the assay on DFO2036, with DIV30, in the assay on Dd2, with ECU and in the assay with FAB9 was “inactive” each time. Moreover, the Potency result in the assay on HB3, in the assay with JCK, in the assay on N140, in the assay with P93_24, in the assay with P94_40 and in the assay with PAD was “inactive” each time. The Potency entry with PC15, in the assay with PC26, in the assay on PC49 and in the assay on SC27B was “inactive” throughout.

With `NC(=O)NO`, the Potency entry in the assay with CP335, with DFO2036, in the assay on DIV17, with DIV30, in the assay with Dd2 and in the assay with ECU was “inactive” throughout. Moreover, the Potency entry with FAB9, with GB4, with HB3, with ICS, in the assay with JCK and in the assay on N140 was “inactive” in each case. Besides, the Potency result in the assay on P93_24, in the assay with P94_40, in the assay on PAD, in the assay on PC15, in the assay with PC26 and in the assay on PC49 was “inactive” each time. Also, the Potency result in the assay on SC27B is “inactive”.

As to `CN1CCC(=C2c3ccccc3CC(=O)c3sccc32)CC1`, the Potency entry in the assay on DFO2036, with HB3, in the assay with PC15 and in the assay on PC49 was “inactive” in each case. In addition, the Potency in the assay on DIV14 was 5.36 µM (active); in the assay on DIV17, 6.01 µM (active); in the assay with Dd2, 4.47 µM (active); in the assay with ECU, 7.08 µM (active); in the assay on FAB9 it was 6.31 µM (active); in the assay on GB4, 1.51 µM (active).

Turning to `CC12CC3CC(C)(C1)CC(N)(C3)C2`, the Potency result in the assay on CP335, with DFO2036, with DIV30, with ECU, with FAB9 and in the assay with HB3 was “inactive” each time. The Potency result in the assay on ICS, in the assay on JCK, in the assay with N140, with P94_40, in the assay with PAD and with PC15 was “inactive” each time. The Potency result with PC26 and with SC27B was “inactive” each time. Also, the Potency with Dd2 was 5.01 µM (active); in the assay with P93_24, 10 µM (active).

On to `O=C(Nc1ccc([N+](=O)[O-])cc1Cl)c1cc(Cl)ccc1O`, for which the Potency in the assay on CP335 is 1.51 µM (active); with DIV14, 1.07 µM (active); with DIV17, 1.2 µM (active); in the assay with Dd2, 0.891 µM (active); with ECU, 1 µM (active); with GB4 it was 1.35 µM (active). Moreover, the Potency with ICS, in the assay on N140, with PAD and with SC27B was 0.631 µM (active) throughout. The Potency result with FAB9, in the assay on JCK, in the assay on PC26 and in the assay with PC49 was “inactive” throughout.

Turning to `CCCNCC(O)COc1ccccc1C(=O)CCc1ccccc1` (stereo not drawn), the Potency in the assay with CP335 is 3.01 µM (active); with DFO2036 it was 1 µM (active); in the assay on DIV17, 0.536 µM (active); in the assay on DIV30 it was 1.69 µM (active); with Dd2, 1 µM (active); in the assay with ECU it was 0.708 µM (active). The Potency is 1.78 µM (active) in the assay with FAB9; 0.675 µM (active) in the assay with GB4; 2 µM (active) in the assay on HB3; 0.251 µM (active) in the assay on ICS; 3.55 µM (active) with JCK; 0.355 µM (active) in the assay with N140. Moreover, the Potency with P93_24 is 0.501 µM (active); in the assay on P94_40 it was 0.316 µM (active); in the assay with PAD, 0.398 µM (active); in the assay with PC15, 0.708 µM (active); with PC26, 1.69 µM (active); in the assay on PC49, 0.316 µM (active). The Potency in the assay with SC27B was 0.891 µM (active).

As to `Nc1nnc(-c2cccc(Cl)c2Cl)c(N)n1`, the Potency result in the assay on CP335, in the assay on DFO2036, in the assay with DIV14, in the assay on DIV17, in the assay with Dd2 and with ECU was “inactive” in each case. The Potency entry in the assay on FAB9, with GB4, with HB3, in the assay with ICS, with JCK and in the assay on N140 was “inactive” in each case. The Potency entry with P93_24, with P94_40, with PAD, in the assay with PC15, with PC26 and in the assay on PC49 was “inactive” throughout. The Potency entry in the assay on SC27B is “inactive”.

`CN(Cc1cnc2nc(N)nc(N)c2n1)c1ccc(C(=O)N[C@@H](CCC(=O)O)C(=O)O)cc1`: the Potency result in the assay on DIV30, in the assay on N140 and in the assay with PC26 was “inactive” in each case. The Potency in the assay with ECU was 0.112 µM (active); in the assay with FAB9 it was 0.0316 µM (active); in the assay with HB3, 0.141 µM (active); in the assay on ICS, 0.112 µM (active); in the assay with P94_40, 0.178 µM (active); with PC15, 0.224 µM (active). Besides, the Potency in the assay on PC49 and in the assay on SC27B was 0.178 µM (active) each time.

Take `CCC1(c2ccccc2)C(=O)NCNC1=O`: the Potency entry with DFO2036, in the assay on DIV14, in the assay with DIV17, in the assay with DIV30, in the assay on Dd2 and with ECU was “inactive” in each case. Also, the Potency entry in the assay on FAB9, in the assay on GB4, in the assay on HB3, in the assay with JCK, in the assay with N140 and with P93_24 was “inactive” throughout. Moreover, the Potency result in the assay on P94_40, with PAD, with PC15, in the assay with PC26, in the assay on PC49 and in the assay on SC27B was “inactive” in each case.

Consider `Cc1ccc(-c2cc(C(F)(F)F)nn2-c2ccc(S(N)(=O)=O)cc2)cc1`, for which the Potency entry in the assay on Dd2, in the assay on FAB9, with HB3, in the assay on JCK and in the assay with PC49 was “inactive” each time. Also, the figures for the Potency in the assay on ECU, with GB4 and in the assay with PC26 were 10 µM (active), 13.5 µM (active) and 9.53 µM (active), respectively.
